Experimental findings from PubChem BioAssay (EPA / NIEHS) are described below.

Activity calls are given as the source filed them. The calls were made as follows: active = hit-call score of the fitted dose curve at least 0.9, where 1 is the maximum; inactive = score below 0.9.

Read-out in the assay: Intercellular Adhesion Molecule 1 (ICAM1), ICAM1 (gene 3383)
As to the kind of experiment: LTEA_HepaRG_ICAM1: Life Technologies and Expression Analysis (LTEA) Assay for Intercellular Adhesion Molecule 1 (ICAM1) using HepaRG (AID 2283507). To be noted: mRNA level, 48 h; actives raise or lower the signal. As to the method:
LTEA_HepaRG is a cell based, multiplexed-readout assay that uses HepaRG, a human liver cell line, with measurements taken at 48 hours after chemical dosing on a 96-well plate.LTEA_HepaRG_ICAM1 is one of 102 assay component(s) measured in the LTEA HepaRG cell culture assay. It is a marker of Fibrosis.Data from the assay component LTEA_HepaRG_ICAM1 was analyzed into 1 endpoint. This assay endpoint, LTEA_HepaRG_ICAM1, was analyzed with bidirectional fitting relative to DMSO as the negative control and baseline of activity. Using a type of inducible reporter, measures of mRNA induction for gain or loss-of-signal activity can be used to understand regulation of transcription factor activity. To generalize the intended target to other relatable targets, this assay endpoint is annotated to the cell adhesion molecules intended target family, where the subfamily is Immunoglobulin CAM.
A total of 1060 chemcials from the ToxCast library were tested in eight-point concentration-response experiments. Cell culture and cytotoxicity assays were conducted at Thermo Fisher Scientific's Custom Services facility (Madison, WI). A single lot of human HepaRG cells (Thermo Fisher Scientific, Frederick, MD) was used for the cell culture experiments. 96-well format collagen type I coated plates of human HepaRG cells were prepared using established methods. Briefly, cryopreserved HepaRG cells were thawed, plated at a density of approximately 100,000 cells/well in HepaRG Thaw, Plate, and General Purpose media (HPRG770, Thermo Fisher Scientific), and incubated for 48 hours. 0.5% DMSO was selected as vehicle control to balance the requisite need of DMSO in HepaRG cultures to maintain differentiation (for example, baseline metabolism, proportions of hepatocytes vs. cholangiocytes), while enabling further hepatic receptor pathway activation (for example, PXR and CAR) in response to chemical exposure. 48 hours after plating, the culture medium was replaced with HepaRG Serum-Free Incudtion Media. Cells were exposed to each test chemical in duplicate and maintained in CO2 incubators for another 48 hours. Chemical plates were thawed to room temperature and 200x concentrations of treatment groups were prepared. 8-point conentration-reponse curves were made with the highest exposure at 100 uM, followed by half-log dilutions, all in 0.5% DMSO. Each test plate contained variouse controls, induction positive controls (1mM phenobarbital), cytotoxicity positive controls ([…] aflatoxin B1), vehicle controls (0.5% DMSO), and total lysis controls (0.5% DMSO). Cell morphology images were taken using an Essen IncuCyte FLR automated microscope, with six 96-well plates imaged in about 24 minutes. Images were captured and exported and JPEG files. Spent culture media was transfered to black-well plates for the LDH assay, and remaining media was sorted at -80 C for later use. Cells were treated with RLT buffer and frozen until shipped for gene expression analysis. Total RNA was isolated from the cell suspension in 75 uL of Buffer RLT (Qiagen, Germantown, MD 20874) by Quintiles/Expression Analysis (Durham, NC) using a custom isolation procedure. Total RNA from each plate well was transferred to a preamplification plate. Fluidigm's 96.96 Dynamic ArrayTM (Fluidigm, Amsterdam, the Netherlands) technology was used for gene expression analyses by quantitative reverse transcription polymerase chain reaction (qRT-PCR, performed by Quintiles/Expression Analysis, Durham, NC)89. Standard TaqManTM Assays (Applied Biosystems/ThermoFisher Scientific, Foster City, CA) were used to assess the expression of 93 genes selected based on their selectivity and sensitivity to important hepatic receptors known to be modulated by environmental chemicals; importance in human hepatocyte functionality; and hepatotoxicity. […]
As for `CCc1nc(N)nc(N)c1-c1ccc(Cl)cc1`, the molecule was called inactive.

As for `CC(=O)OC1CC(C)OC(C)O1` (stereo not given), the molecule was classed as inactive.

For `CC(C)(O)c1ccc(CNC(=O)c2cccnc2Oc2ccc(F)cc2)cc1`, the call was inactive.

In the case of `C/C=C/c1ccc(OC)cc1`, the call was inactive.

In the case of `CCCC[C@H]1CN(CC2CCOCC2)C(=O)OC12CCN(C1(C)CCN(C(=O)c3c(C)ncnc3C)CC1)CC2`, the molecule was called inactive.

Regarding `COc1ccc(C(=O)Nc2nc3ccccc3c(NCc3ccccc3)c2C#N)cc1`, the outcome was inactive.

Take `CC(=O)CC(c1ccccc1)c1c(O)c2ccccc2oc1=O` (stereo not given): the result was inactive.

As usually defined, the AC50 is the concentration giving half of the maximal activity seen. Consider `O=C(N[C@@H](c1ccccc1)[C@@H]1CCCCN1)c1cccc(C(F)(F)F)c1Cl`, for which the AC50 was 61.9 µM (active).

With `N[C@@H](Cc1c[nH]c2ccccc12)C(=O)O`, the result was inactive.

For the molecule `CC(=O)O`, the call was inactive.

On to `CCCC(=O)O`, for which the outcome was inactive.

With `O=C(O)CN(CC(=O)O)CC(=O)O`, the outcome was inactive.

Take `CN(C)C(=O)NC1(c2ccccc2)CCN(CCC[C@]2(c3ccc(Cl)c(Cl)c3)CCCN(C(=O)c3ccccc3)C2)CC1`: the AC50 is 20.1 µM (active).

As for `CC1(C)C(=O)NC(=O)N1CO`, the molecule was classed as inactive.

With `CC(=O)[C@@]1(O)CC[C@H]2[C@@H]3CCC4=CC(=O)CC[C@]4(C)[C@H]3CC[C@@]21C`, the outcome was inactive.

On to `Cc1ccc(C(C)(C)C)c(O)c1`, for which the outcome was inactive.

As for `OCC(O)CO`, the result was inactive.

Turning to `CC(=O)OCC(COC(C)=O)OC(C)=O`, the outcome was inactive.

With `O=C1c2c(O)cccc2Cc2cccc(O)c21`, the molecule was called inactive.

Consider `CN(C)CCCN(C)CCCN(C)C`, for which the outcome was inactive.

As for `CCCCCCCC(=O)OC`, the call was inactive.

Take `CC(C)c1cccc(C(C)C)c1NC(=O)NS(=O)(=O)c1cc(C(C)(C)O)co1`: the molecule was classed as inactive.

Take `Cc1c(C)c2c(c(C)c1O)CCC(C)(COc1ccc(CC3SC(=O)NC3=O)cc1)O2` (stereo not given): the call was inactive.

As to `CCCCc1nc2cccnc2n1Cc1ccc(-c2ccccc2-c2nnn[nH]2)cc1`, the molecule was classed as inactive.

For `O=C1OC(c2ccc(O)cc2)(c2ccc(O)cc2)c2ccccc21`, the molecule was called inactive.

In the case of `COc1ccc(OC(F)(F)F)cc1CN[C@H]1CCCN[C@H]1c1ccccc1`, the half-maximal activity concentration (AC50) was 75.7 µM (active).

On to `Cc1cc(Cc2ccc(N)c(C)c2)ccc1N`, for which the molecule was classed as inactive.

Take `CN(C)C(=O)NC1(c2ccccc2)CCN(CC[C@@]2(c3ccc(F)c(F)c3)CN(C(=O)c3ccccc3)CCO2)CC1`: the molecule was called inactive.

On to `COC(=O)[C@H]1[C@H]2C[C@@H]3c4[nH]c5cc(OC)ccc5c4CCN3C[C@H]2C[C@@H](OC(=O)c2cc(OC)c(OC)c(OC)c2)[C@@H]1OC`, for which the AC50 was 28.7 µM (active).

For the molecule `Cc1cn([C@H]2C=C[C@@H](CO)O2)c(=O)[nH]c1=O`, the result was inactive.

Consider `CCCCCCCCCC[N+](C)(C)[O-]`, for which the outcome was inactive.

In the case of `Cc1ccc(-c2cc(C(F)(F)F)nn2-c2ccc(S(N)(=O)=O)cc2)cc1`, the half-maximal activity concentration (AC50) is 50 µM (active).

In the case of `C/C=C/C=C/C(=O)O`, the call was inactive.

For the molecule `C#CC(O)C(CC)CCCC` (stereo not given), the call was inactive.

With `CCN(CC)CCOc1ccc(C(=C(Cl)c2ccccc2)c2ccccc2)cc1`, the AC50 was 77.1 µM (active).

With `CCCCC(CC)COC(=O)CCCCCCCC(=O)OCC(CC)CCCC` (stereo not given), the result was inactive.

As for `c1ccc2occc2c1`, the molecule was classed as inactive.

In the case of `C=CCc1ccc(OC)c(OC)c1`, the call was inactive.

As for `NCCOCCOCCN`, the outcome was inactive.

As for `CCCCCCCCCCCCCCOS(=O)(=O)O`, the result was inactive.
